From PubChem BioAssay (Tox21)
Records with an inconclusive call do not appear. Active and inactive are the calls of the source. Unless noted, calls come from the whole dose curve; as a rule, active = well fitted curve in the direction sought with a large enough effect in the repeat runs; inconclusive = weak or mixed curves; inactive = no such curve, though single readings can be large; an effect the other way counts as inactive or inconclusive.

Experiments:
[1] = qHTS assay to identify small molecule antagonists of the estrogen related receptor (ERR) signaling pathway from Tox21 library - cell viability counter screen (AID 1224834); note: nearly all actives have a fitted effect of over 30% in size
Outline: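 Cytotoxicity of test substances is gauged in the same ERR cells used for the antagonist screen, after 17.5 h of compound treatment at 37 C, by CellTiter-Fluor fluorescence measured after 30 min.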

[2] = molecular target: Luciferin 4-monooxygenase (Photinus pyralis) (UniProt P08659); experiment: qHTS assay to identify small molecule inhibitors of firefly luciferase (AID 1224835); note: nearly all actives have a fitted effect of over 25% in size; note: potency is the fitted concentration of half-maximal effect
Outline: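 Inhibition of purified Photinus luciferase is measured by luminescence. Substrate levels (D-luciferin, ATP) sit at their KM values. Each compound is tested in a concentration series.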

[3] = qHTS assay to identify small molecule agonists of the constitutive androstane receptor (CAR) signaling pathway - cell viability counter screen (AID 1224836); note: series mostly up to about 92 µM; nearly all actives have a fitted effect of over 45% in size
Outline: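 23 h treatment, 37 C, 5% CO2. Cell line: HepG2 stably expressing hCAR with a CYP2B6-2.2kb construct. Co-treatment: PK11195, 0.75 uM final. Read-out: CellTiter-Fluor fluorescence intensity.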

[4] = qHTS assay to identify small molecule antagonists of the constitutive androstane receptor (CAR) signaling pathway - cell viability counter screen (AID 1224837); note: series mostly up to about 92 µM; nearly all actives have a fitted effect of over 45% in size
Outline: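 Multiplexed cytotoxicity read-out for the CAR antagonist screen: double-stable HepG2-CYP2B6-hCAR cells co-treated with 50 nM CITCO (final) and compound over 15 concentrations, incubated 23 hr, then assessed by CellTiter-Fluor fluorescence.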

[5] = molecular target: Nuclear receptor subfamily 1 group I member 3 (Homo sapiens) (UniProt Q14994); experiment: qHTS assay to identify small molecule antagonists of the constitutive androstane receptor (CAR) signaling pathway (AID 1224838); note: nearly all actives have a fitted effect of over 40% in size
Outline: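 Compounds were titrated across 15 concentrations onto HepG2 cells double-stably expressing hCAR and a CYP2B6-2.2kb reporter, together with 50 nM CITCO (final). After 24 h at 37 C, luciferase activity was measured by luminescence.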

[6] = molecular target: Nuclear receptor subfamily 1 group I member 3 (Homo sapiens) (UniProt Q14994); experiment: qHTS assay to identify small molecule agonists of the constitutive androstane receptor (CAR) signaling pathway (AID 1224839); note: nearly all actives have a fitted effect of over 15% in size; note: potency is the fitted concentration of half-maximal effect
Outline: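 Compounds tested at 15 concentrations on HepG2 cells stably harbouring hCAR and CYP2B6-2.2kb reporter constructs, co-treated with PK11195 (0.75 uM final), 24 h at 37 C; luminescent reporter signal quantified.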

[7] = qHTS assay to identify small molecule antagonists of the estrogen related receptor signaling pathway with the pleiotropic PPARgamma coactivator (PGC) from Tox21 10K library - cell viability counter screen (AID 1224840; active = well fitted cell-killing curve with a large enough effect in the repeat runs, not every such curve was filed as active; note: nearly all actives have a fitted effect of over 40% in size)
Outline: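 Step one, plate 2,000 PGC/ERR cells per well; step two, incubate 6 h at 37 C/5% CO2; step three, pin-transfer compounds; step four, incubate 17.5 h; step five, add CellTiter-Fluor and read fluorescence after 30 min.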

[8] = qHTS assay to identify small molecule agonists of the estrogen related receptor signaling pathway with the pleiotropic PPARgamma coactivator (PGC) (AID 1224823)
Outline: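 Steps: plate PGC/ERR cells at 2,000 cells/well; incubate 6 h, 37 C/5% CO2; pin-transfer compounds (DMSO); incubate 18 h, 37 C; add One-Glo; 30 min RT; read luminescence.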

[9] = qHTS assay to identify small molecule antagonists of the estrogen related receptor signaling pathway with the pleiotropic PPARgamma coactivator (PGC) from Tox21 10K library (AID 1224841; call rule not given here; note: actives are mostly falling curves and most rising ones were filed inactive; nearly all actives have a fitted effect of over 50% in size; note: potency is the fitted concentration of half-maximal effect)
Outline: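 Antagonism in this quantitative HTS is taken from loss of luciferase signal in PGC/ERR cells. Cells (2,000/well) are treated with compounds in DMSO after a 6 h settling period and read by One-Glo luminescence after 18 h.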

[10] = qHTS assay to identify small molecule agonists of the estrogen related receptor signaling pathway with the pleiotropic PPARgamma coactivator (PGC) from Tox21 10K library (AID 1224842); note: nearly all actives have a fitted effect of over 15% in size
Outline: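 Luminescence from One-Glo (30 min, room temperature) measured after PGC/ERR cells had 18 h at 37 C with pinned compound (23 nL in DMSO). Cells had been seeded at 2,000 per well and pre-incubated 6 h.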

Measured: Potency

Chain of Luciferin 4-monooxygenase (Photinus pyralis) (P08659 whole entry, looked up): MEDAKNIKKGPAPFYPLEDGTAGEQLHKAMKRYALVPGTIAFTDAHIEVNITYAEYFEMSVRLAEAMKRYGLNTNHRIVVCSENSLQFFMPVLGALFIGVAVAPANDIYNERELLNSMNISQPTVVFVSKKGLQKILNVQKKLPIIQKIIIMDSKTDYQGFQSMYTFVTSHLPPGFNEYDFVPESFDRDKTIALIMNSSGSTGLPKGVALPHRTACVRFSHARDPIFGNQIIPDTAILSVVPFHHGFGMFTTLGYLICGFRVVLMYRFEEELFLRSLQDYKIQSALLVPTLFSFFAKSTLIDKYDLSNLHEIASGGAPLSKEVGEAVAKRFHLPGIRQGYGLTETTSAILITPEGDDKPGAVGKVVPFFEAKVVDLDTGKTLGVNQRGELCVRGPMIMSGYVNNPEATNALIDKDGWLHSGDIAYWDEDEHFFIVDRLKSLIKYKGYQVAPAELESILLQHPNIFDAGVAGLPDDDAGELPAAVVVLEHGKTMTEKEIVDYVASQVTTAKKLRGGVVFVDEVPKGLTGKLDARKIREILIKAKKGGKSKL
Chain of Nuclear receptor subfamily 1 group I member 3 (Homo sapiens) (Q14994 whole entry, looked up): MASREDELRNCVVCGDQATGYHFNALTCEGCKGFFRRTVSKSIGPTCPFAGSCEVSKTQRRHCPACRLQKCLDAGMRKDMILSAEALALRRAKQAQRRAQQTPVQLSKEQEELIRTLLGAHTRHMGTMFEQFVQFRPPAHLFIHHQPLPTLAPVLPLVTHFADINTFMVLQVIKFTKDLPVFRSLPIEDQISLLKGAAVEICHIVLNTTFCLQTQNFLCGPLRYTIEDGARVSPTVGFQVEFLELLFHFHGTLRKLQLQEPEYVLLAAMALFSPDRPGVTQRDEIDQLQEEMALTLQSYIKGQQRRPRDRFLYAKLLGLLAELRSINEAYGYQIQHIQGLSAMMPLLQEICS

CCCCCCCCOCCCN
not listed: [8] | [9] | [10]
inactive: all other assays above

O=C(O)c1cccc(C(=O)O)c1C(=O)O
not listed: [8] | [9] | [10]
inactive: all other assays above

CCCCC(CC)COCCC#N (stereo not drawn)
not listed: [8] | [9] | [10]
inactive: all other assays above

CC(=O)c1ccc(Cl)c(Cl)c1Cl
not listed: [8] | [9] | [10]
inactive: all other assays above

CCOc1ccc2c(c1)C(C)CC(C)(C)N2 (stereo not drawn)
inactive: [1] | [3] | [4] | [5] | [7]
active: [2] 31.7 µM | [6] 27.3 µM

O=C(O)c1cccnc1Nc1cccc(C(F)(F)F)c1
active: [2] 19.5 µM
not listed: [6]
inactive: all other assays above

CCCC1CCCC(=O)O1 (stereo not drawn)
not listed: [8] | [9] | [10]
inactive: all other assays above

CCN(CC)CC(=O)OCC(=O)[C@@]1(O)CC[C@H]2[C@@H]3CCC4=CC(=O)CC[C@]4(C)[C@H]3[C@@H](O)C[C@@]21C
not listed: [8] | [9] | [10]
inactive: all other assays above

CC(C)CCCCCOC(=O)CS
not listed: [8] | [9] | [10]
inactive: all other assays above

Nc1ccc(F)cc1F
not listed: [8] | [9] | [10]
inactive: all other assays above

O=C1CCCN1CCO
not listed: [8] | [9] | [10]
inactive: all other assays above

c1ccc(CCNc2nc(-c3ccccc3)cs2)cc1
active: [2] 3.47 µM | [6] 7.5 µM
inactive: [1] | [3] | [4] | [5] | [7]

O=C(Nc1ccccc1)c1cc([N+](=O)[O-])ccc1Cl
active: [9] 15.4 µM
inactive: all other assays above

CC(C)NC(=O)c1ccccc1N
not listed: [8] | [9] | [10]
inactive: all other assays above

CC1(C)CC(O)CC(C)(C)N1[O]
not listed: [8] | [9] | [10]
inactive: all other assays above

O=C(O)COCC(=O)O
not listed: [8] | [9] | [10]
inactive: all other assays above

FC1(F)C(F)(F)C(F)(F)C2(F)C(F)(C1(F)F)C(F)(F)C(F)(F)C1(F)C(F)(F)C(F)(F)C(F)(F)C(F)(F)C12F (stereo not drawn)
not listed: [8] | [9] | [10]
inactive: all other assays above

CCC(CC)C(=O)O
not listed: [8] | [9] | [10]
inactive: all other assays above

O=[N+]([O-])c1cccc(I)c1
not listed: [8] | [9] | [10]
inactive: all other assays above

CC(C)(O)C(=O)O
not listed: [8] | [9] | [10]
inactive: all other assays above

NC(=O)c1cc[n+](CC2=C(C(=O)[O-])N3C(=O)[C@@H](NC(=O)Cc4cccs4)[C@H]3SC2)cc1
not listed: [8] | [9] | [10]
inactive: all other assays above

CC1(C)[C@@H]2CC[C@]3(C2)[C@@H]1C(=O)CCC3(C)C
not listed: [8] | [9] | [10]
inactive: all other assays above

CC(CCl)OC(C)CCl (stereo not drawn)
not listed: [8] | [9] | [10]
inactive: all other assays above

O=C(OCCN1CCOCC1)c1cccnc1Nc1cccc(C(F)(F)F)c1
not listed: [8] | [9] | [10]
inactive: all other assays above

CCOC(OCC)OCC
not listed: [8] | [9] | [10]
inactive: all other assays above

Cc1ccc(S(=O)(=O)NC(=O)NC2CCCC2)cc1
not listed: [8] | [9] | [10]
inactive: all other assays above

C[C@@H](O)[C@H]1C(=O)N2C(C(=O)O)=C(S[C@@H]3CN[C@H](CNS(N)(=O)=O)C3)[C@H](C)[C@H]12
not listed: [8] | [9] | [10]
inactive: all other assays above

CC1(C)C(=O)NC(=O)N1CO
not listed: [8] | [9] | [10]
inactive: all other assays above

O=C(O)c1ccccc1-n1cc(C(=O)O)c(=O)c2cc(Nc3c(F)cc(F)cc3Cl)c(Cl)cc21
not listed: [8] | [9] | [10]
inactive: all other assays above
